CF NFkB inh – cystic fibrosis NF-kB activation inhibition. hit rate 0.86% among 360,000. AID 588850. KKLEB NF-kB-GFP reporter, PAF-induced, GFP fluorescence overnight. inhibition, % at 5 µM;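 active = at least 50% inhibition at 5 µM, scaled per plate between neutral and stimulator controls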;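 note: PAF is a Pseudomonas aeruginosa culture filtrate used as stimulus; plate controls were PAF-stimulated DMSO wells for no effect and unstimulated DMSO wells for full effect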
Peg3 prom inh – Peg3 promoter activity inhibition | HeLa PEG-Prom luciferase reporter, luminescence, overnight | inhibition, % at 20 µM | hit rate 1.7% among 360,000 | AID 588405;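 active = inhibition of at least 50% at 20 µM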
HIF-2a inh – HIF-2a inhibition | 786-0 RCC cells HIF-2a reporter, luciferase luminescence, overnight | inhibition, % at 18.8 µM | hit rate 0.72% among 360,000 | AID 624352;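 active = inhibition of the luminescence signal of 40% or more relative to plate controls, in a single-dose primary screen at 18.75 µM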
C8 TRAIL sens – sensitizes caspase-8 expressing cells to TRAIL; hit rate 1% among 360,000; inhibition (viability loss, TRAIL sensitization), % at 10 µM; NB7+C8 cells + TRAIL, ATPlite viability luminescence; AID 624354;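 active = compounds causing at least 50% loss of cell viability in the single-dose screen, relative to plate controls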
KKLEB cytotox – reduces viability of KKLEB cystic fibrosis airway cells; KKLEB CF airway cells viability, ATPlite luminescence, overnight; active compounds read low; cells stimulated with P. aeruginosa culture filtrate; activity change (cytotoxicity), % at 5 µM; hit rate 0.36% among 360,000; AID 602141;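 active = corrected activity change at or below -50% at 5 µM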
PPC-1+TRAIL kill – kills PPC-1 cancer cells in the presence of TRAIL; PPC-1 cells + TRAIL, ATPLite viability luminescence; cell killing (% activity), % at 4 µM or 5 µM; hit rate 0.41% among 220,000; AID 1443;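 active = cell killing above 50% in the first pass at 4 µM, then a duplicate retest at 5 µM averaging 50% or more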;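 note: plate controls were cells with TRAIL plus DMSO for no effect and medium-only wells lacking cells for full effect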
CF NFkB conf – confirmation of cystic fibrosis induced NF-kB inhibitors | shares compounds with CF NFkB inh | KKLEB CF airway cells, PAF-induced NF-kB-GFP fluorescence, overnight | inhibition, % at 5 µM | hit rate 64% among 1,300 | AID 602472; in the data active = inhibition above about 40%;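 note: stimulus PAF is a Pseudomonas aeruginosa filtrate and not platelet activating factor; plate controls were DMSO wells with stimulus for no effect and unstimulated DMSO wells for full effect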
Starred values were filed as active, the others as inactive; / = not tested or not shown. Sampled rows, rich in hits. Any-hit rate of the full collection: about 3.1%.

SMILES	CF NFkB inh	Peg3 prom inh	HIF-2a inh	C8 TRAIL sens	KKLEB cytotox	PPC-1+TRAIL kill	CF NFkB conf
CSCCC1NC(=O)N(CC(=O)N2CCc3ccccc3C2)C1=O (configuration not stated)	0	-13	10	-17	3	/	/
CCc1cc(C(=O)NC2CCCc3c2cnn3-c2ccc(F)cc2F)no1 (configuration not stated)	5	-2	-6	9	-5	/	/
Cc1nn(-c2ccccc2)c(N2CCCC2)c1/C=N/NC(=O)c1cc(-c2ccccc2)nc2ccccc12	55*	55*	20	19	-8	26	66*
COc1ccc(Cl)cc1C(=O)O/N=C(\N)c1ccccn1	-2	-152	-241	14	1	/	/
COc1ccc(-c2cn[nH]c2-c2ccc(O)cc2O)cc1	70*	11	19	-33	8	/	94*
OC1COC(O)C(O)C1O (configuration not stated)	0	9	10	-12	23	/	/
COc1ccc(OC)c(Nc2ncnc3ccc(Br)cc23)c1	54*	37	33	-5	-24	/	68*
CCOC(=O)c1sc(NC(=O)c2cc3ccccc3o2)nc1C	-2	-153	-236	33	5	18	/
C=C(C)COc1ccc(-c2[nH]ncc2-c2ccc(OC)cc2)c(O)c1	53*	22	5	-5	2	7	72*
Cc1ccc(CNS(=O)(=O)c2c(C)[nH]c(C)c2C(=O)N2CCCCC2)cc1	6	10	20	2	3	/	/
CC(C)c1ccc(NC(=O)c2ccc(NC3=NC4CS(=O)(=O)CC4S3)cc2)cc1 (configuration not stated)	0	-20	-2	6	12	/	/
CCN(c1ccc(OC)cc1)c1ncnc2nc[nH]c12	66*	13	18	-8	3	5	86*
COc1ccc(COc2cc(-c3cccc(OC)c3)nc3ccc(NC(=O)c4cccnc4)cc23)cc1	80*	54*	17	24	-17	2	92*
CC(C)CC(=O)/C(=C/c1ccc(N(C)C)cc1)n1cncn1	-7	-9	-1	-17	4	/	/
COc1ccc(N2C(=O)c3ccccc3NC(=O)C2C(=O)Nc2ccc3c(c2)OCCO3)cc1 (configuration not stated)	/	/	-86	-12	/	/	/
CCOC(=O)C1=CCN(S(=O)(=O)c2ccccc2Cl)C1c1cccc(Br)c1 (configuration not stated)	15	36	14	-1	-20	/	/
CCCCN(C(=O)CCCc1nc2ccccc2s1)c1c(N)n(CC(C)C)c(=O)[nH]c1=O	-13	-9	5	-4	2	/	/
Cc1nc2c(O)c3c(c(O)c2nc1C)C1C=CC3CC1	83*	93*	-4	14	-34	/	85*
CCCCN(C)C(=O)c1ccc(Nc2nc(C(N)Cc3ccc(C(F)(F)F)cc3)cs2)nc1 (configuration not stated)	51*	96*	1	77*	-44	/	20
COc1cc(C(=O)Nc2nnc(CC(C)(C)C)s2)c([N+](=O)[O-])cc1OC	5	-42	16	10	9	15	/
CN1CCC(OC(=O)c2cc3cc(Cl)cc(Cl)c3oc2=O)CC1	54*	40	25	-4	6	/	82*
Cc1ccc(S(=O)(=O)N2C[C@H]3C(=O)C[C@@H](c4ccccc4)N(S(=O)(=O)c4ccccc4[N+](=O)[O-])[C@H]3C[C@H]2c2ccccc2)cc1	11	-14	5	17	-16	/	/
CN1CCc2c(sc(NC(=O)c3ccc(S(=O)(=O)N4CCCC4)cc3)c2C(N)=O)C1	2	3	10	-14	17	/	/
NC(=O)c1c(NC(=O)c2ccc(F)cc2)sc2c1CCC2	-10	-291	-304	35	0	/	/
CCOc1ccc(N(Cc2ccc(C(=O)O)cc2)S(=O)(=O)c2ccc(C)cc2)cc1	-14	41	19	-2	-6	/	/
SMILES	CF NFkB inh	Peg3 prom inh	HIF-2a inh	C8 TRAIL sens	KKLEB cytotox	PPC-1+TRAIL kill	CF NFkB conf
O=C1Nc2ccc(F)cc2C12OCCO2	-29	7	15	3	4	/	/
CC(=O)c1ccc(Sc2nnnn2-c2ccccc2)c([N+](=O)[O-])c1	76*	38	13	16	-32	4	28
COc1ccc(Nc2nc(-c3cccs3)nc3ccccc23)cc1S(=O)(=O)N1CCOCC1	90*	55*	-83	18	-36	/	103*
Cc1ccc(NC(=O)c2nc[nH]c2C(=O)NCCCNC(=O)c2[nH]cnc2C(=O)Nc2ccc(C)cc2)cc1	52*	84*	2	20	-13	/	79*
Cc1cccc(N=c2oc3cc(O)ccc3cc2C(N)=O)c1	68*	-179	-116	4	-15	-16	72*
Cc1cccc(-n2c(SCc3ccc([N+](=O)[O-])cc3)nnc2-c2c[nH]c3ccccc23)c1	51*	20	18	4	-40	40	21
CC[C@]12C(=O)N(C)C[C@H]([C@@H]3C(=O)N(C)C(=O)[C@@H]31)N2C(=O)c1ccc(Cl)c(Cl)c1	-2	12	10	12	6	/	/
CCOC(=O)C1=CC[C@H]2c3c(c4ccccc4n3C)C(=O)C1N2C(=O)OC(C)(C)C	2	12	9	-6	-4	/	/
COc1ccc(-c2cnc(N)nc2-c2ccc(OC)cc2O)cc1	56*	13	31	-4	-13	6	51*
COc1ccc([C@H]2CC(=O)C=C(c3ccc(OC)c(OC)c3)C2)cc1	57*	-50	-62	0	-17	/	36
C=C(C)[C@@H]1CC[C@]2(C(=O)O)CC[C@]3(C)[C@H](CC[C@@H]4[C@@]5(C)CC[C@H](O)C(C)(C)[C@@H]5CC[C@]43C)[C@@H]12	70*	54*	4	12	5	-4	56*
COc1ccc(NC(=O)c2nc(S(=O)(=O)Cc3cccc(C)c3)ncc2Cl)c(OC)c1	93*	108*	-1	52*	-38	/	52*
Cc1ccc(C)c(C(=O)COC(=O)Cn2c(C)csc2=O)c1	-8	4	-3	0	12	/	/
CC12C=CC(=O)C=C1CCC1C2C(=O)CC2(C)C1CCC2(O)C(=O)CO (configuration not stated)	36	4	5	5	22	/	/
CCCCN(CCCC)c1ncnc2nc[nH]c12	53*	6	34	1	-19	13	70*
Cc1ccc(-c2cc(C(F)F)nc(S(C)(=O)=O)n2)cc1	51*	98*	10	1	-33	26	-66
Cc1ccc(-c2cc(C(=O)N/N=C/c3c(C)nn(-c4ccccc4)c3C)[nH]n2)cc1	50*	-4	3	31	-32	-4	84*
OC[C@@H]1CN(CCN2CCOCC2)C[C@H](n2cnc3c(NC4CCCC4)ncnc32)O1	3	1	6	-1	1	/	/
Cc1ccc(S(=O)(=O)NC(=O)C2(C)CCN2C(=O)c2ccc(C(F)(F)F)nc2C)cc1 (configuration not stated)	9	-1	-2	-21	-14	/	/

Screens: PubChem BioAssay, Sanford-Burnham Center for Chemical Genomics
